The results in this text go back to PubChem BioAssay (NCATS).

Structures are written as SMILES. Results filed as inconclusive are left out. A number with no mark means an inactive call. The call rests on the fitted dose curve; in most records, active means well fitted cell-killing curve with a large enough effect; inconclusive means small, poorly fitted or top-dose-only effect, or effect the other way; inactive means flat fitted curve, though single readings scatter. Where a SMILES comes first, the peptide text is derived from it.
On the % scale 0 is the no-effect control and ±100 the full control effect.

This experiment deals with CAOV3. Description: Primary qHTS to identify gynecologic anti-cancer compounds using libraries of approved drugs and bioactive compounds (AID 1345084). Further: nearly all actives have a fitted effect of over 55% in size. The conditions noted are these: Gynecologic cancer cell panel viability, ATPlite luminescence, 48 h; series mostly up to 57.5 µM; activity change, negative = cytotoxicity: at the top concentration. Summed up:
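Cells, 1,000 per well, plated 16 h, then exposed 48 h at 37 C to compounds. Viability by ATPlite luminescence after 15 min at room temperature.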
As for `CC/C=C\C(O)C(O)C1=C(C)C(=O)C2(O1)C(=O)NC(OC)(C(=O)c1ccccc1)C2O` (stereo not drawn), the “activity change, negative = cytotoxicity” value is 3.55% [at 25.3 µM].
Turning to `COc1c2cc(c(O)c1OC)CCCCC(O)CCc1ccc(O)c-2c1` (stereo not drawn), the “activity change, negative = cytotoxicity” value is -0.557% [at 38.5 µM].
Under `CC1CC(=O)[C@]2(O)C(C(=O)OCCc3ccc(O)cc3)=CO[C@@H](O[C@@H]3O[C@H](CO)[C@@H](O)[C@H](O)[C@H]3O)[C@H]12` (stereo partly drawn) stands -2.97% [at 25.3 µM]; under `COC(=O)C1=CO[C@@H](O[C@@H]2O[C@H](CO)[C@@H](O)[C@H](O)[C@H]2O)C2C1CC(O)C2C` (stereo partly drawn), -0.0158% [at 38.5 µM]; under `CC(=O)OC[C@]12[C@H](OC(C)=O)[C@H](OC(=O)c3ccccc3)[C@@H]3[C@@H](OC(C)=O)[C@]1(OC3(C)C)[C@H](C)C[C@H](OC(=O)c1ccccc1)[C@@H]2OC(=O)c1ccccc1`, -1.42% [at 25.3 µM].
Under `C[C@]1(C2CCCC2)Cc2cc(OCC(=O)O)c(Cl)c(Cl)c2C1=O` stands 5.05%.
As for `CC(NC(=O)c1ccccc1N)C(=O)O` (stereo not drawn), the “activity change, negative = cytotoxicity” value was 6.31%.
Under `O=C(Nc1ccn(Cc2c(F)cccc2C(F)(F)F)n1)c1c(F)cccc1F` stands 17% [at 11.6 µM]; under `O=C(OC(C(F)(F)F)C(F)(F)F)N1CCN(Cc2cccc(Oc3ccccc3)c2)CC1`, 3.91%.
Take `C[C@H]1CC[C@@]2(OC1)O[C@H]1CC3C4CC[C@H]5C[C@@H](O)CC[C@]5(C)C4CC(=O)[C@]3(C)[C@H]1[C@@H]2C` (stereo partly drawn): the “activity change, negative = cytotoxicity” value is -4.07% [at 25.3 µM].
With `Cc1oc(S(=O)(=O)N2CCCCC2)cc1NC(=O)Nc1ccccc1`, the “activity change, negative = cytotoxicity” value is 19.9%.
Under `CCC(C)/C=C(C)/C=C/C1=CC2=C(Cl)C(=O)C(C)(OC(C)=O)C(=O)C2=CN1C(CC(=O)O)C(=O)O` (stereo not drawn) stands 9.26% [at 25.3 µM]; under `CC(C)[C@](O)(c1ccc2cc(OC(F)F)c(OC(F)F)cc2c1)c1cn[nH]n1`, 27.9%.
The figure for `COc1cc(C(=O)OC[C@H]2O[C@@H](OC(C)(C)C(=O)O)[C@H](O)[C@@H](O)[C@@H]2O)cc(OC)c1O` is 9.6% [at 25.3 µM]; for `COc1cc(C(C)=O)ccc1O[C@@H]1O[C@H](CO)[C@@H](O)[C@H](O)[C@H]1O` it is -4.23% [at 38.5 µM].
Consider `CC1(C)C(=O)CCC2(C)C1C(O)C=C1COC(=O)C12O` (stereo not drawn), for which the “activity change, negative = cytotoxicity” value was -9.9%.
Under `COc1cc(/C=C/c2ccccc2)c(C(=O)O)c(O)c1CC=C(C)C` stands 2.9% [at 38.5 µM]; under `CCC(C)C(C(=O)O)N1Cc2c(OCC=C(C)C)c(C)c(OC)c(C(=O)O)c2C1=O` (stereo not drawn), 28% [at 25.3 µM].
Under `COC(=O)C1=CO[C@@H](O[C@@H]2O[C@H](CO)[C@@H](O)[C@H](O)[C@H]2O)[C@@H]2[C@@H](CO)[C@@H](O)C(O)[C@H]12` (stereo partly drawn) stands 13.7% [at 25.3 µM]; under `CC(C)C[C@H](NC(=O)[C@@H]1O[C@H]1C(=O)O)C(=O)NCCCCN=C(N)N`, 2.14%.
Regarding `C[C@@H]1O[C@@H](OC[C@H]2O[C@@H](OCc3ccccc3)[C@H](O)[C@@H](O)[C@@H]2O)[C@H](O)[C@H](O)[C@H]1O`, the “activity change, negative = cytotoxicity” value was -1.76% [at 25.3 µM].
The figure for `CNC(=O)c1ccc2c(c1)CCO[C@H]2CCN1CCN(c2ccc(C(N)=O)cc2)CC1` is -5.87%.
Under `COC(=O)C1=COC(OC2OC(CO)C(O)C(O)C2O)C2C(COC(=O)/C=C/c3ccc(O)c(O)c3)C(O)C(O)C12` (stereo not drawn) stands 14.7% [at 25.3 µM].
Under `CC(C)C1NC(=O)CNC(=O)C2CCCN2C(=O)C(Cc2c[nH]c3ccccc23)NC(=O)CNC(=O)C(Cc2ccc(O)cc2)NC(=O)CNC1=O` (stereo not drawn) (cyclo(GVGYGWP); configuration not given here) stands -3.89% [at 25.3 µM].
Turning to `CC(C)c1ccc2c(c1)C(=O)CC1C(C)(C(=O)O)CCCC21C` (stereo not drawn), the “activity change, negative = cytotoxicity” value is 5.35% [at 38.5 µM].
The figure for `C=C1CCC2(C(=O)OC3OC(CO)C(O)C(O)C3O)CCC3(C)C(=CCC4C5(C)CCC(OC6OC(CO)C(OC7OC(C)C(O)C(O)C7O)C(OC7OCC(O)C(O)C7O)C6O)C(C)(C)C5CCC43C)C2C1` (stereo not drawn) is 1.68% [at 11.6 µM].
The figure for `C=C1CC2C(C)(CCC(=O)O)C(C(C)(C)O)CCC2(C)C2(C(=O)OC)C(=O)C(C)(O)C(=O)C12C` (stereo not drawn) is -4.02% [at 25.3 µM]; for `COc1ccc(-n2c(SCC#N)nc3sc4c(c3c2=O)CCCC4)cc1` it is 6.06%.
